# Laboratory results as given in PubChem BioAssay AID540263 (National Center for Advancing Translational Sciences (NCATS), 2011).
# The campaign covered roughly 340,000 compounds. About 100 (0.029%) were called active. Inconclusive results (about 8%) are left out. Only a selection was taken, and actives are over-represented in it overall. Values without a mark were called inactive. Calls follow the shape of the full dose curve. Where a SMILES comes first, the peptide text is derived from it. [ ]: non-standard residue; d: D form. ξ: configuration not given here. Ac5c = NC1(C(=O)O)CCCC1; ξS = NC(CO)C(=O)O
# Molecular target: Importin subunit beta-1 (Homo sapiens) (UniProt Q14974)
# Test: qHTS Assay for Inhibitors of Rango (Ran-regulated importin-beta cargo) - Importin beta complex formation;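 also: 0% = DMSO wells and 100% = buffer wells lacking importin beta; nearly all actives have a fitted effect of over 15% in size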
# Conditions: Rango CFP/YFP FRET sensor + importin beta, 45 min; series mostly up to 92.2 µM; inhibition of complex formation: at the top concentration
# Text: NIH Molecular Libraries Probe Production Centers Network [MLPCN] NIH Chemical Genomics Center [NCGC] MLPCN Grant: R03 MH090808-01A1 Assay Submitter (PI): Petr Kalab NCGC Assay Overview: The small GTPase Ran regulates transport of macromolecules between the nucleus and the cytoplasm (nuclear transport) and has important functions in mitotic spindle assembly, nuclear envelope (NE) formation and nuclear pore complex (NPC) assembly. RanGTP gradient is thought to promote spindle assembly by providing a spatial clue to microtubule nucleation and Aurora A activation. Because the localized release and binding of importin alpha cargo relays this spatial clue to SAFs, inhibitors of the Rango - importin beta complex can then be used in further understanding their role in cell cycle specifically in mitosis progression. […] Activation of Aurora A has been linked to different types of cancer and a number of Aurora kinase inhibitors are being developed as potential canter therapeutics therefore, identified inhibitors of this complex could be developed into potential anti-mitotic probes for cancer treatment. Purified recombinant proteins Rango and importin beta were provided by the assay submitter. The assay used a fluorescence resonance energy transfer (FRET) Rango biosensor that contains the IBB of human snurportin 1 flanked by yellow fluorescent protein (EYFP) at the amino terminus and cerulean CFP10 at the carboxy terminus. […] Inhibitors will therefore be identified based on the ability to interfere with the FRET signal decrease. DMSO treated and no importin beta (buffer only) wells were used as negative and positive controls respectively. FRET readings were obtained at two time points. FRET reading prior to importin beta addition (pre-read) were used flag potential compound interference; FRET reading after importin beta addition (post-read) were used to identify inhibitors using the FRET ratio parameter.
# NCGC Assay Protocol Summary: Two and a half uL/well of Rango-buffer solution (50 nM Rango, 1x PBS, 1mM DTT, 0.02% Tween-20, 0.1% BSA final concentrations) was dispensed into 1536-well assay plates (Greiner, solid black medium-binding plates) with Aurora Discovery BioRAPTR Flying Reagent Dispenser (FRD; Beckton-Dickenson). Compound solution (23 nL) was transferred to the assay plate using Kalypsys pin tool equipped with a 1536-pin tool and incubated at room temperature for 5 min followed by a FRET pre-read using the PerkinElmer Envision plate reader. Two and a half uL/well of Importin beta - buffer solution (0.125 microM importin beta, 1x PBS, 1mM DTT, 0.02% Tween-20, 0.1% BSA final concentrations) were then added and incubated at room temperature giving a final reaction volume of 5uL. After 45min FRET post-read was obtained via the Envision plate reader using the same optics and settings as the pre-read (CFP/YFP optimized dual optical module D450/D505; excitation mirror CFP 430/24 nm; and emission filters CFP 486/10 nm and YFP 530/10 nm).
# Sequence of Importin subunit beta-1 (Homo sapiens) (Q14974 whole entry, looked up): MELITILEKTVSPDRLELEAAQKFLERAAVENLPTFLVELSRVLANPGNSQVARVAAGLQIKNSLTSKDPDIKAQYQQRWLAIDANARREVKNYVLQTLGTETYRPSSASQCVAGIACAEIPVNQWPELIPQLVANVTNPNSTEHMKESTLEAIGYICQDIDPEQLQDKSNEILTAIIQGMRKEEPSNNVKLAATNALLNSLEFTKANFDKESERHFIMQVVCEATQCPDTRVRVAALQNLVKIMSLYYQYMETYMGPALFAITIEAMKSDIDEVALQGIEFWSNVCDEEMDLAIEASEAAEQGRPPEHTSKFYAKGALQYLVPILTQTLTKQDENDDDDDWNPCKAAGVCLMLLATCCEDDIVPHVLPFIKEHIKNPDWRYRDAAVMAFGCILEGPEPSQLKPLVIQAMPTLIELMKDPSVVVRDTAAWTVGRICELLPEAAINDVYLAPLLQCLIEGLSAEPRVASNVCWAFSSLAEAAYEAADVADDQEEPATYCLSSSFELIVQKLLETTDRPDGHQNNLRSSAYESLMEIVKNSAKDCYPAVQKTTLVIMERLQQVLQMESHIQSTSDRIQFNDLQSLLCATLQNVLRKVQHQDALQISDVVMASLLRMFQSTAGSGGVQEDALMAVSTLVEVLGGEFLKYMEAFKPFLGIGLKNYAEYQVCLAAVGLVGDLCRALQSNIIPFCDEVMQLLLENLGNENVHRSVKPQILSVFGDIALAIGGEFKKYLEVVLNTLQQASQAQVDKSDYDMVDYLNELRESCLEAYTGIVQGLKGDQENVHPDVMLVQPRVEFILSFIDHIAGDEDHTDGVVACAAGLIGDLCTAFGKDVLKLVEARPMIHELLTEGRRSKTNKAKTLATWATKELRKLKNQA
row,Structure (SMILES),inhibition of complex formation [%]
1,CN1CCC(N(C)C(=O)c2ccc(Cl)c(S(=O)(=O)Nc3ccc(Cl)cc3)c2)CC1,0.197
2,O=C1CC(C(=O)O)NC(=S)N1 (centres undefined),-2.32
3,Cc1ccc(C)c(S(=O)(=O)N(C)c2ccc(OC(=O)C3CCN(C(=O)c4ccc(F)cc4)CC3)cc2)c1,0.0057
4,COc1ccc(C(=O)Nc2cccc(/C=C(/CCC(=O)O)c3nc4ccccc4s3)c2)cc1,1.46
5,O=C1COc2c1ccc(O)c2O,7.6
6,COc1ccc(-c2nnc(-c3ccc4ccccc4c3)o2)cc1,0.838
7,CC(=O)c1cccc(-c2ccc(CN3C(CC(C)C)C(=O)N(Cc4cn(CC5CCCCC5)nn4)CCS3(=O)=O)cc2)c1 (centres undefined),0.492
8,Cn1c(N)cc(=O)n(C)c1=S,1.95
9,Nc1ccc2[nH]c(=S)sc2c1,1.37
10,Cc1nc(N)sc1-c1ccccc1,0.85
11,COc1ccc(Nc2ccc3ccccc3c2)cc1,-0.857
12,O=C(CCC(=O)N1CCN(S(=O)(=O)c2ccc(Cl)cc2)CC1)NCc1cccc(C(F)(F)F)c1,-4.66
13,CCOC(=O)C(CO)NC(=O)C1(NC(C)=O)CCCC1 (centres undefined) (Ac-[Ac5c]-[ξS]-OEt),3.58
14,CCN1CCC(O)(/C=C/c2ccc(C)cc2)C(C(=O)/C=C/c2ccc(C)cc2)C1 (centres undefined),9.28
15,COC(=O)Cc1c(-c2[nH]c3ccccc3c2CC(=O)OC)[nH]c2ccccc12,-5.91
16,CC1(C)C(=O)CCC2(C)C1=CCC1C2C(=O)CC2(C)C1CCC2(O)C(=O)CO (centres undefined),2.32
17,C#CCOCCOCCOCCNc1nc(N2CCOCC2)nc(N2CCN(C(=O)[C@H](Cc3ccc(O)cc3)n3cc(CCO)nn3)CC2)n1,-0.365

row,Structure (SMILES),inhibition of complex formation [%]
1,CSc1ncnc2c1ncn2CC(=O)C1CCC2C3CCC4=CC(=O)CCC4(C)C3CCC12C (centres undefined),-1.96
2,COc1ccc(/C=C/C(=O)OCC(=O)N2CCN(S(=O)(=O)c3ccc(C)cc3C)CC2)cc1OC,-0.829
3,CN(C)c1ccc(CSc2ccccc2)cc1,-3.62
4,Cc1cccc(CC2(O)C(=O)Nc3ccccc32)n1 (centres undefined),-4.17
5,O=C(Cc1ccc(NC(=O)C2CCCN(C(=O)CCc3ccccc3)C2)cc1)Nc1ccc(C(=O)N2CCOCC2)cc1 (centres undefined),5.08
6,O=C(Cc1ccc(S(=O)(=O)N2CCOCC2)s1)Nc1ccc(Br)c(C(F)(F)F)c1,-0.992
7,CN(CCc1ccccc1)C(=O)c1cccc(NC(=O)Cc2cccc(NC(=O)C3CCCN(C(=O)CCc4ccccc4)C3)c2)c1 (centres undefined),-1.7
8,COc1ccc(CNCCCNCc2ccc(OC)c(OC)c2)cc1OC,3.08
9,CCOc1cc(C=NNC(=O)CCCC(=O)NN=Cc2ccc(O)c(OCC)c2)ccc1O,0.872
10,COc1ccc(Br)cc1/C=N/Nc1ccc(S(=O)(=O)Nc2ccccc2C(=O)O)cc1[N+](=O)[O-],7.77
11,O=C(NN=Cc1ccccc1O)NN=Cc1ccccc1O,-2.35
12,O=C(NNC(=O)c1ccccc1O)c1ccccc1O,3.01
13,CCCN(CCC)S(=O)(=O)c1cc2c(cc1Br)CCN2C(=O)CC,7.53
14,CCOc1ccccc1NC(=S)C(=C([O-])c1ccc2c(c1)OCCO2)[n+]1ccc(CC)cc1,-0.299
15,COc1ccc(N=C2C=CC(=O)O2)cc1,-0.507
16,Cc1cccc(C=CC(=O)c2ccc(Cl)cc2)c1,-1
17,COc1ccc(CCNC(=O)COc2cc(C)cc3oc(=O)c(C)c(C)c23)cc1OC,4.97
